# Laboratory results taken from ChEMBL document CHEMBL4513216, “Probing the Open Global Health Chemical Diversity Library for Multistage-Active Starting Points for Next-Generation Antimalarials” (ACS Infect Dis, 2020).
# Hit rate of the full screen: of about 69,000 compounds, about 8,600 (12%) showed an effect of 50% or more. Shown is part of a subset that was picked to be rich in strong results.
# Tested on: Plasmodium berghei
# Assay: Screen against P. berghei liver stage (PbLuc), transformed with Luciferase, at 10uM
# Assay type: functional, HepG2
# Conditions: tested at 10 uM
row,Compound,INHIBITION [%]
1,CCCN(Cc1ccccn1)Cc1ccccc1OC,45.2
2,COC(=O)[C@H](CSC)Nc1nc(C2CCCC2)nc2c1cnn2C,52.6
3,Cn1cc2c(n1)C(CNC1CCOCC1)OCC2 (stereo not given),4.02
4,CC(C)CC(=O)N1CC(=O)c2sc(NCCc3ccccc3)nc2C1,35.2
5,CN1CCc2c(C#N)c(NCCCN3CCOCC3)n3cnnc3c2C1,3.95
6,Cc1n[nH]c(C2CN(C(=O)CCc3ccco3)CCO2)n1 (stereo not given),-29.2
7,Cc1ccc(CC2COCCN(S(C)(=O)=O)C2)nc1 (stereo not given),-24.4
8,CCC(C(=O)N(Cc1ccccc1OC)C1CC1)n1cccn1 (stereo not given),61
9,COc1ccc(CN2C[C@H]3CC[C@@H](C2)N(S(=O)(=O)C2CC2)C3)cc1,4.52
10,Cc1nc(C(=O)N2CCOC(c3nc(C(C)C)n[nH]3)C2)c[nH]1 (stereo not given),-16
11,CCCOc1ccc(CN)c(OC(F)F)c1,45.2
12,CCc1cc(CNC(=O)NCc2ccc(N3CCCCC3)cc2)on1,51.1
13,Cc1n[nH]c2ncc(CNC3CCCN(c4ncccn4)C3)cc12 (stereo not given),73.5
14,CCOc1cccc(C(C)NCc2ccc(OC)c(OC)c2OC)c1 (stereo not given),38.5
15,O=C(NC1CC1)c1cccc(Oc2ccc3nncn3n2)c1,-34.4
16,c1cnnc(N2CCCC(NCc3nc(-c4ccco4)no3)C2)c1 (stereo not given),55.5
17,Fc1ccccc1CN1CCCC2(CCN(c3ncccn3)CC2)C1,30.3
18,CCN(C)c1ncnc2c1CCN(C(=O)c1ccsc1)CC2,14.9
19,CCN1CCC(CC(=O)NCc2cc(C)nn2C)CC1,-6.59
20,Cc1cc(CN2CCc3nn(C(C)C)c(=O)cc3C2)no1,35.1
21,CCS(=O)(=O)NCC1Cn2nnc(-c3cccc(C)c3)c2CO1 (stereo not given),50.3
22,Cc1ccc(C(=O)N2CCN(CCCSCC#N)CC2)cc1F,5.41
23,COCC1CN(C(=O)Cc2ccccn2)Cc2cn(CC3CC3)nc21 (stereo not given),-26
24,O=C(CN1CCOCC1)N(c1ccccc1)c1ccccc1,78.8
25,CC(=O)N1CCC(n2nccc2-c2cnc(N(C)CCO)nc2)CC1,11.5
26,CN(C)CCN1CC(C(=O)N(C)Cc2cc3cc(F)ccc3[nH]2)CC1=O (stereo not given),52.2
27,CC(C)NCC1(COc2ccccc2)C[C@@H](O)[C@@H](O)C1 (stereo not given in full),38.3

row,Compound,INHIBITION [%]
1,Cc1ccc(CSc2nc(N)cc(NCCS(=O)(=O)N(C)C)n2)cc1,23.5
2,CN(Cc1ccsc1)C(=O)Nc1ccc(N2CCCC2)nc1,15.3
3,CCn1cnnc1CNC(=O)N(C)Cc1ccc2c(c1)OCCO2,30.2
4,CN(CCn1cccn1)c1cc(C(F)(F)F)nc(-c2cccnc2)n1,3.67
5,CCc1cccc(OC2CN(C(=O)[C@@H](N)CCSC)C2)c1,23.9
6,Cn1cc(CN2CCCN(C(=O)c3sccc3C#N)CC2)cn1,-5.25
7,CC(CN1CCCC1=O)NC(=O)c1cc(Cl)c2c(c1)OCO2 (stereo not given),38.5
8,COCCN(C(=O)c1cnccn1)c1nc2c(s1)CCc1c-2cnn1C,11.1
9,COc1ncccc1CNC(=O)Nc1cccnc1N1CCCC1,43.3
10,COCC(=O)N1CCOC(c2cccc(-c3cncnc3)n2)C1 (stereo not given),38.2
11,Cc1cc(C)n(CC2CCCN2CC(=O)N(C)Cc2ccc(C)o2)n1 (stereo not given),45.7
12,O=C(NCCC1CCN(CC(F)(F)F)CC1)C1CCCOC1 (stereo not given),-10.3
13,Cc1nc(CN2CCCC(N(C)Cc3cnn(C)c3)C2)no1 (stereo not given),5.48
14,CCN(CC1CCOC1)C(=O)c1ccccc1N1CCOCC1 (stereo not given),26.8
15,Cc1nn(-c2ncnc3[nH]cnc23)c2c1C(C(C)C)CC(=O)N2 (stereo not given),-21.2
16,O=C(N1CCCO1)[C@@]12CCO[C@@H]1CCN(Cc1cccs1)C2,40.1
17,Cn1cnnc1C1CCCN(C(=O)c2cc(C3CC3)on2)C1 (stereo not given),5.15
18,CC(Cc1cn(CCc2nc(N)cc(O)n2)nn1)c1ccccc1 (stereo not given),24.9
19,CCOCc1ccccc1NC(=O)NCC(C)(O)c1cc(C)oc1C (stereo not given),85.5
20,Cc1ccccc1CN(C)C(C(N)=O)c1ccccc1 (stereo not given),43.1
21,CNS(=O)(=O)CCCn1nnc(-c2ccc(F)c(C)c2)n1,-6.51
22,Cc1cc(CNC(=O)CCCN2CCCCC2)n(C)n1,73.6
23,CCCc1nc(C)c(CN2CC3(CCOC3)CCC2=O)s1 (stereo not given),33.7
24,CCC(Nc1nccc(C2CCCC2)n1)c1ccncc1 (stereo not given),84.1
25,CCC1CCCN(Cc2nc3ccccc3c(=O)[nH]2)C1 (stereo not given),67.5
26,CN(Cc1n[nH]c2c1CCCCC2)C(=O)c1cc(-c2cccn2C)n[nH]1,-89.3
27,CN(C)c1nc2n(c(=O)n1)CCN2C(=O)Nc1ccc(Cl)cc1,-25.5

row,Compound,INHIBITION [%]
1,O=C(CCN1C(=O)CC2(CCCC2)C1=O)NCCc1nccs1,20
2,FC(F)CN1CCC(NCc2ccc(-n3cccn3)nc2)CC1,48.2
3,NC(=O)CN1CC(c2nc(C3CC3)no2)C1,19.8
4,Cn1ccnc(Sc2ccccc2)c1=O,-4.13
5,CNc1nc2cn(-c3cccc(OC)c3)c(=O)c-2c[nH]1,-98.45
6,O=C1O[C@@H]2CN(c3ncccn3)C[C@@H]2N1CCCc1ccc(F)cc1,83.8
7,Cc1ncc(CN2CCCC(c3nc4ccccc4n3C(C)C)C2)s1 (stereo not given),-21.4
8,CCc1noc(CN(C)Cc2cc3ccc(Cl)cc3[nH]c2=O)n1,-4.37
9,O=C(O)C1(n2ccc(-c3ccco3)n2)CCN(Cc2cccnc2)CC1,1.48
10,CCS(=O)(=O)NCC(=O)N1CCC(c2cc3ccccc3[nH]2)CC1,-17.8
11,O=C(c1ccoc1)N1CC[C@@H]2O[C@@H](COCCN3CCCC3)CC[C@@H]21,31.1
12,O=C1COc2c(cccc2C(=O)N2CCCC(n3cccn3)C2)N1 (stereo not given),-4.94
13,COc1cccc(CNC(=O)CCNS(=O)(=O)c2ccc(C)cc2)c1,-31.3
14,O=S(=O)(c1cccs1)N1CC[C@H]2[C@H]1CCN2c1ncccn1,-27
15,CCNC(=O)NC(=O)CSC(C)c1ccccc1F (stereo not given),-32.3
16,O=C(c1cc[nH]n1)N1CCCC1c1cncc(CN2CCOCC2)n1 (stereo not given),11.8
17,CN(CCc1ccccc1)Cc1c(C2CCNCC2)[nH]c2ncccc12,58.95
18,CCCNC(=O)COc1cc(C)c2c(C)nn(-c3ccc(C)cc3)c2n1,15.4
19,Cc1nnc(CN2CCC(c3nc4cc(Cl)ccc4o3)CC2)n1C,-0.275
20,CC[C@H]1N(Cc2ccc(OC)cc2)CCC[C@]12CCC(=O)N2C,6.27
21,CC(C)Cc1cc(CNC(=O)c2cccc3c2OCC3)no1,52.6
22,COc1c(CNCc2nnc3n2CCCCC3)c(C)nn1C,31.6
23,COCCOc1ccccc1CNCC1COC2(CCCC2)O1 (stereo not given),81.5
24,CCc1nnc(CN2CCC(c3nc4cc(Cl)ccc4o3)CC2)o1,33.8
25,CC(=O)NCCC(=O)NCC1(c2c(F)cccc2F)CCCC1,24.2
26,CCN1CCN(C2CCN(Cc3ncc(C(C)(C)C)o3)CC2)C1=O,42
27,O=C(Cc1ccon1)N1CCN(c2ccncc2Cl)CC1,20.9

row,Compound,INHIBITION [%]
1,CCCc1cncnc1N1CCC(NCc2cc3ccccc3[nH]2)CC1,88.2
2,CCc1noc(C(C)N2CCN(Cc3noc(C4CC4)n3)CC2)n1 (stereo not given),65.7
3,CCOCC1CN(Cc2cnn(C)c2)Cc2ncn(CC3CC3)c21 (stereo not given),33
4,Cc1ccc(F)c(-n2nnc(C(=O)O)c2-c2ccncc2)c1,7.9
5,NC(=O)CN1CCCC(c2nccnc2Oc2cccc(F)c2)C1 (stereo not given),-39.4
6,Cc1nc(CN2C[C@@H]3CN(C(=O)[C@H]4CCCO4)C[C@@H]3C2=O)cs1,19.4
7,c1ccc(Cc2noc(-c3ccc(NCC4CCCCO4)nc3)n2)cc1 (stereo not given),26
8,CN1CCN([C@@H]2CCN(Cc3cccc(-n4cccn4)c3)C[C@H]2O)CC1,22.9
9,CN(CC(F)(F)F)C(=O)COc1nc(Cc2ccc(F)cc2)no1,40.6
10,O=C(NCC1CC1)c1nc(COc2ccc3c(c2)OCO3)no1,-12.6
11,COCCN1CCN(Cc2c(C3CCNCC3)[nH]c3ncccc23)CC1,-12.9
12,CC(C)C(=O)N1CCCC(c2cc(C(F)F)n3ncnc3n2)C1 (stereo not given),39.8
13,COCC(=O)N1CCN(CC2CC2)c2ncccc2C1,-18.6
14,O=C(Nc1cccnc1)NC(CCCO)c1ccccc1 (stereo not given),14.1
15,CCC(=O)N1CCCC1c1nccnc1Nc1ncccn1 (stereo not given),42.6
16,Cc1noc(CN2CCN(c3cncc(Cl)n3)CC2)n1,5.05
17,O=C(NCCN1CCNC1=O)c1cnc(-c2cccnc2)nc1,15.64
18,Cn1ccc(C(=O)N2CCc3[nH]nc(Nc4ccccc4)c3C2)n1,17.04
19,COCCN1C(=O)CCC12CCC(NCc1cccc(C)n1)CC2 (stereo not given),41
20,CN(C)C(CNC(=O)c1ccnc(-n2cncn2)c1)c1ccccc1 (stereo not given),9.34
21,CCOCCn1c(=O)[nH]c2cc(C(=O)N(C)Cc3cnn(C)c3)ccc21,24.065
22,COCCN(CCOC)C(=O)c1cnn(C)c1C,90.7
23,CC(CN1CCOC1=O)NC(=O)c1cccc(C#N)c1 (stereo not given),42.1
24,Cc1nn(C)c(C)c1NC(=O)CN1CCCC1c1c(C)nn(C)c1C (stereo not given),28.8
